Only some compounds are listed: those with a hit (about 0.9% of all), similar ones and a draw of the others.
RXFP1 ag: qHTS Assay for Agonists of the Relaxin Receptor RXFP1. Relaxin receptor 1 (Homo sapiens), Q9HBX9. HEK293T-RXFP1 cAMP TR-FRET, 30 min; response scale: percent of porcine relaxin response, buffer zero. Potency, µM (doses to about 57.5 µM), inactives show at the highest dose activation, actives largely listed as activators. 0.3% of 370,000 active; active = well fitted activation curve with a large enough effect; inconclusive = small, poorly fitted or top-dose-only effect; also: potency is read from the fitted curve at half-maximal effect; % is scaled to controls: 0 for no effect and ±100 for the full control effect; nearly all actives have a fitted effect of over 60% in size
Target sequence (Q9HBX9 whole entry, looked up): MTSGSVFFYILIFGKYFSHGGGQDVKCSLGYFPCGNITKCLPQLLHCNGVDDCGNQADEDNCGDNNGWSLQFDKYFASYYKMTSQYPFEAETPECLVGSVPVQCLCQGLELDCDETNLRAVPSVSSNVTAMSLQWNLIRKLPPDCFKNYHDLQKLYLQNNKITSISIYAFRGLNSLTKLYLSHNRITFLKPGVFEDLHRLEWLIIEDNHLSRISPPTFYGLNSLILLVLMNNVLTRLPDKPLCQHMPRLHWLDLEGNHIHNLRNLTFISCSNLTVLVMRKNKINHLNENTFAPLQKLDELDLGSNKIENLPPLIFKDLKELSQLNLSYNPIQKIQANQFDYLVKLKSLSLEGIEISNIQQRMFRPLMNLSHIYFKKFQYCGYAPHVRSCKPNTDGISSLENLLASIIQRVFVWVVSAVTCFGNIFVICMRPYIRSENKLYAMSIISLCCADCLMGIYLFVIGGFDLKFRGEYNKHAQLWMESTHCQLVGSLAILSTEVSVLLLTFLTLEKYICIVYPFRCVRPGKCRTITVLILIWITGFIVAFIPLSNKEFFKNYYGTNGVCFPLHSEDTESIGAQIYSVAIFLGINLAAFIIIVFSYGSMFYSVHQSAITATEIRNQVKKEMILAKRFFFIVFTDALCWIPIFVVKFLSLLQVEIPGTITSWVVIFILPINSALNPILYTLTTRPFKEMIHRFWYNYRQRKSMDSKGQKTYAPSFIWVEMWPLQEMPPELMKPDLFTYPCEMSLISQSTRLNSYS
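HEK293 cells stably expressing RXFP1, treated 30 min at 37C with compounds plus PDE4 inhibitor Ro 20174; cAMP measured by HTRF TR-FRET. Normalized to buffer and 29 nM porcine relaxin; EC50 by Hill fit.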
gsp antag: qHTS for Antagonists of gsp, the Etiologic Mutation Responsible for Fibrous Dysplasia/McCune-Albright Syndrome: qHTS. gsp-mutant cells, cAMP HTRF, 30 min. Potency, µM (doses to about 76.9 µM), for the others: at the top dose activity change, negative = inhibition, usual class: inhibitors. 0.4% of 340,000 active. AID 624288, 2012; calls by dose curve; cell line not stated here;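 also: intracellular cAMP measured with PDE inhibitor Ro 20-1724 present during compound exposure; potency is read from the fitted curve at half-maximal effect; % is scaled to controls: 0 for no effect and ±100 for the full control effect; nearly all actives have a fitted effect of over 65% in size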
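HTRF cAMP measurement after 30 min RT detection following 30 min, 37C compound treatment alongside […] (added as 300 uM solution) in G418-selected cells seeded at 2000/well and grown 16–24 h.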
gsp agonist: qHTS for Agonist of gsp, the Etiologic Mutation Responsible for Fibrous Dysplasia/McCune-Albright Syndrome: qHTS | gsp mutant cells, cAMP HTRF, 30 min | Potency, µM (top dose mostly 76.9 µM), for the others: at the top dose activation (cAMP increase), actives largely listed as activators | 0.13% of 340,000 active | AID 624287, 2012; active = well fitted activation curve with a large enough effect; inconclusive = small, poorly fitted or top-dose-only effect, or another doubt; inactive = no such curve, though single readings can be large or run the other way; cell line not stated here;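 also: phosphodiesterase inhibitor Ro 20-1724 added with compounds to block cAMP breakdown; potency is read from the fitted curve at half-maximal effect; nearly all actives have a fitted effect of over 60% in size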
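Cells stably selected in G418 were plated at 2000/well, grown 16-24 hr, then given compounds in DMSO with the PDE inhibitor […] (300 uM solution added) for 30 min at 37C; cAMP was read by HTRF.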
RXFP1 antag: qHTS Assay for Antagonists of the Relaxin Receptor RXFP1; HEK293-RXFP1, relaxin-stimulated cAMP HTRF, 30 min; active compounds read low; activity change, negative = inhibition, % at 57.5 µM; 0.59% of 350,000 active; AID 1259400, 2018;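 active = activity change of -60% or lower, but not beyond a set lower limit; inconclusive = change between -60% and -40%, or beyond the set limit; inactive = change above -40%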; also: % is scaled to controls: 0 for no effect and ±100 for the full control effect
* = called active by the depositor; ? = inconclusive; / = no result shown; ! = a repeat was not active; [ ] = remark or other dose.

SMILES	RXFP1 ag	gsp antag	gsp agonist	RXFP1 antag
CCOC(=O)C(=O)CCc1ccccc1	/	/	/	-6
OCCN1CCN(C(=S)Nc2cccc(C(F)(F)F)c2)CC1	1%	7%	3%	-69*!
Cc1nc2n(c(=O)c1CCN1CCC(C(=O)c3ccc(F)cc3)CC1)CCS2	/	/	/	44
COc1cc(/C=N/N2CCN(c3ccc(Cl)cc3)CC2)cc(OC)c1OC(C)=O	-1%	3%	?	12
CCOc1ccccc1NC(=O)N1CC(CC)Oc2ccccc21 (centres undefined)	-1%	/	/	-80*
COc1ccc(C2C(C(=O)c3ccco3)=C(O)C(=O)N2c2nnc(C)s2)cc1 (centres undefined)	?	-10%	42%[15.4 µM]	4
COC(=O)c1cc(Br)c(=O)n(-c2nccs2)c1	16µM*	12%	14µM*	12
CC(=O)CC/C=C(\C)CC/C=C(/C)CC/C=C(\C)CCC=C(C)C	/	/	/	-11
Cc1ccccc1CS(=O)(=O)c1nnc([C@H](Cc2ccccc2)NC(=O)OC(C)(C)C)o1	0%	22%	-59%	-67*
Cc1cccc(C(=O)N2CCc3cc(CNS(=O)(=O)c4ccc(F)c(Cl)c4)ccc32)c1	4%	/	/	9
CC(=O)Nc1cccc(NC(=O)CSc2nc3c(c(=O)n(C)c(=O)n3C)n2C)c1	28µM*	17%	51%[15.4 µM]	26
Cc1ccc(S(=O)(=O)Nc2ccccc2C(=O)Nc2nc(-c3ccc(F)cc3)cs2)cc1	-1%	-56%	-3%	/
O=C(CN1CCCCC1)Nc1c2c(nc3ccccc13)N(c1ccccc1)CC2	25µM*	12%	?	48
C[C@H]1C[C@H]2[C@@H]3CCC4=CC(=O)C=C[C@]4(C)[C@@]3(F)[C@@H](O)C[C@]2(C)[C@@]1(O)C(=O)CO	/	-8%	/	/
CC(=O)N(C1=C(Cl)C(=O)c2ccccc2C1=O)C1CCCCC1	-3%	?	28%[15.4 µM]	-99*
CCOC(=O)C1=C(COC(=O)/C=C/c2ccc(SC)cc2)NC(=O)NC1C (centres undefined)	0%	0%	1%[15.4 µM]	-76*
CC(C)Oc1ccc(Br)cc1/C=N\NC(N)=S	0%	4%	?	-65*
C=C(C)C(=O)OCC(O)CO (centres undefined)	/	/	/	10
CC1=C(c2ccc(F)cc2)S(=O)(=O)N=C1N1CCC(C(=O)NCCc2ccco2)CC1	-3%	/	/	5
Cc1ccc(NC(=O)c2c(C(=O)Nc3ccccc3)sc3nc(C)cc(=O)n23)c(C)c1	5%	/	/	1
COc1cc(NC(=O)c2ccc(-c3nc(COc4ccccc4)c(C)o3)cc2)cc(OC)c1	-3%	/	/	-1
CCn1c(/C=C/c2cc[n+](C)cc2)nc2ccccc21	28µM*	20%	?	27
O=C1N=c2ccccc2=C1c1sc(Nc2ccc(O)cc2)nc1O	-2%	-6%	-6%[15.4 µM]	-81*
COc1ccc(S(=O)(=O)N2CCCC(C(=O)NC3CC3)C2)cc1Cl (centres undefined)	1%	2%	-3%[15.4 µM]	6
COc1ccc(NC(=S)NC(=O)/C=C/c2ccco2)c(OC)c1	1%	?	-6%	-81*
SMILES	RXFP1 ag	gsp antag	gsp agonist	RXFP1 antag
Cn1c(-n2cccc2)c(-c2c(-c3ccc(F)cc3)[nH]c3c2c(=O)n(C)c(=O)n3C)c(=O)n(C)c1=O	1%	/	/	20
CN(C(=O)CSc1cn(CC(=O)N2CCCC2)c2ccccc12)c1ccccc1	5%	/	/	-17
CCOC(=O)c1sc2nc(NC(=O)C(C)(C)C)sc2c1C	2%	32µM*	0%	/
COc1ccc(S(=O)(=O)NCCc2c[nH]c3ccc(C)cc23)cc1	1%	32µM*	?	-8
CCc1ccc(NC(=O)C2CCCN(S(=O)(=O)c3cnc[nH]3)C2)cc1 (centres undefined)	-2%	10%	-19%	-116*
CC(=O)Nc1cccc(NC(=O)CSc2nnc3ccc(-c4ccccn4)nn23)c1	2%	-7%	27%	-17
Clc1ccc(CN2CCc3c([nH]c4ccccc34)C2)cc1Cl	0%	-1%	-59%	-64*
COc1ccc(NC(=O)COC(=O)Cc2c(F)cccc2Cl)cc1	0%	45µM*	?	-11
CCc1c(C(=O)Nc2ccccc2)c(C)[nH]c(=S)c1C#N	9%	5%	13µM*	-1
COc1ccc(C(=O)NC2CCCCCC2)cc1S(=O)(=O)N1CCCC1	1%	11µM*	4%[15.4 µM]	-4
Cc1ccc(-n2c(Cl)c(Cl)nc(Cl)c2=O)cc1	-3%	5%	-15%[15.4 µM]	-103*
Cc1ccc(S(=O)(=O)Nc2ccccc2C(N)=O)cc1	0%	9%	24%	-5
COc1ccc(OC)c(NC(=O)N2CC(C)Oc3ccc(C)cc32)c1 (centres undefined)	-1%	/	/	?
O=C(Nc1cccc(C(F)(F)F)c1)C1CCN(c2nnc(-n3cccc3)s2)CC1	0%	/	/	-25
CNC(=O)c1ccccc1Sc1ccc2c(/C=C/c3ccccn3)n[nH]c2c1	/	/	/	28
O=[N+]([O-])c1c(Nc2ccc(O)cc2)cc(Cl)c2nonc12	6%	7.9µM*	-25%	?
O=C1c2[nH]nc(-c3ccc(F)cc3)c2C(c2ccccc2F)N1c1ccccc1 (centres undefined)	6%	/	/	-68*
CNc1ncnc(Sc2nc(N)nc3nc[nH]c23)c1[N+](=O)[O-]	/	1%	?	9
Cc1ccc(S(=O)(=O)N(CC(=O)Nc2ccccc2C(=O)O)c2ccc(Cl)cc2)cc1	4%	?	3%[15.4 µM]	-76*
COc1ccccc1C1CCN(c2cc(O)ccc2[N+](=O)[O-])CC1	-2%	32µM*	-6%[15.4 µM]	-11
Cc1ccc(C(C)C)c(OCc2ccc(C(=O)N/N=C/c3ccc(C(=O)O)cc3)cc2)c1	0%	-28%	9%	-69*
Cc1ccc(CS(=O)(=O)c2ncc(Cl)c(C(=O)Nc3ccc(OC(F)F)cc3)n2)cc1	-1%	?	-7%[15.4 µM]	-66*
COc1cccc(CNC(=O)CCCn2nc(C)n3c(cc4sccc43)c2=O)c1	18%	-15%	1%	3
CCOC(=O)[C@H]1[C@H]2COc3ccc(C)cc3[C@@H]2N2C(=O)CN(Cc3ccco3)C(=O)[C@@]12C	0%	8%	/	/
CC(C)c1ccc2oc(=O)cc(CN3CCN(c4ccc(F)cc4)CC3)c2c1	0%	35µM*	4%	-19

Screens (PubChem BioAssay)
